Results taken from PubChem BioAssay AID504832 (National Center for Advancing Translational Sciences (NCATS), 2011).
Among all 310,000 compounds or so, about 18,000 (5.8%) were called active. Not shown: some 22% with an inconclusive outcome. The call rests on the fitted dose curve; in most records, active means well fitted inhibition curve with a large enough effect; inconclusive means small, poorly fitted or top-dose-only effect, or another doubt; inactive means no such curve, though single readings can be large or run the other way. The entries come from a sample that favours actives as a whole. A call without a number means that no potency is given here.

Assay: Primary qHTS for delayed death inhibitors of the malarial parasite plastid, 48 hour incubation
Conditions: P. falciparum luciferase growth in erythrocytes; series mostly up to 28.7 µM
How it was run: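 Firefly luciferase activity from engineered P. falciparum reports growth; inhibitors lower the luminescent signal. Cultures contained 2% hematocrit erythrocytes at 0.1% final parasitemia.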
Potency means the concentration at half of the fitted maximal effect.

For `CC(=O)Cn1cnc2c(cnn2-c2ccccc2)c1=O`, which Potency is on record?
Its Potency is “inactive”.

With `CCS(=O)(=O)Nc1cccc(-c2cc(-c3ccccc3)c3cc(C)ccc3n2)c1` as the compound, how does the Potency read?
Its Potency is “inactive”.

With `O=C(NCCc1ccc(F)cc1)c1ccc2nccnc2c1` as the compound, how does the Potency read?
The Potency was “inactive”.

With `CC(C)Cc1cc(C(=O)Nc2cc(Br)ccc2O)no1` as the compound, how does the Potency read?
The Potency was 1.85 µM (active).

Which Potency does the source give for `CC1CC2=C(CC1/C=N/NC(N)=S)C(C)(C)CCC2` (stereo not drawn) here?
Its Potency is 13.1 µM (active).

With `Cc1cc(C)cc(C(=O)NC(CC(N)=O)c2ccc(N3CCC(N4CCCCC4)CC3)c([N+](=O)[O-])c2)c1` (stereo not drawn) as the compound, how does the Potency read?
The Potency was “inactive”.

For `O=C(c1ccc(Cl)c(S(=O)(=O)N2CCCCC2)c1)N1CCCCCC1`, which Potency is on record?
The Potency was “inactive”.

With `Cc1ccc(OCCOc2cccc(/C=N/NC(N)=O)c2)cc1` as the compound, how does the Potency read?
Its Potency is “inactive”.

With `Cc1ccc(C)c(N2CCN(C(=O)CCCCCn3c(=S)[nH]c4ccc(N5CCOCC5)cc4c3=O)CC2)c1` as the compound, how does the Potency read?
Its Potency is 7.38 µM (active).

With `O=C(CNS(=O)(=O)c1ccccc1)N1CCN(C(=O)c2ccco2)CC1` as the compound, how does the Potency read?
Its Potency is “inactive”.

With `CC#CC[N+](C)(C)CCCCCC` as the compound, how does the Potency read?
The Potency was 10.4 µM (active).

With `CC(C)c1ccc(OCC(O)CN2CCN(c3ccccn3)CC2)cc1` (stereo not drawn) as the compound, how does the Potency read?
The Potency was “inactive”.

With `Cc1ccc(CNC(=O)[C@@H](NC(=O)Cc2ccccc2)C(C)C)cc1` as the compound, how does the Potency read?
Its Potency is “inactive”.

For `N=c1n(CCc2ccccc2)c2ccccc2n1Cc1ccccc1F`, which Potency is on record?
Its Potency is 9.28 µM (active).

With `COc1ccc(C(=O)NNC(=O)c2cc(C)[nH]n2)cc1` as the compound, how does the Potency read?
Its Potency is “inactive”.

Which Potency does the source give for `Cc1ccc(CC(=O)Nc2ccc(S(=O)(=O)N3CCOCC3)cc2)cc1C` here?
Its Potency is 9.28 µM (active).

With `Cc1ccc(S(=O)(=O)N(Cc2ccc(Cl)cc2)c2ccccc2C(=O)NCc2cccnc2)cc1` as the compound, how does the Potency read?
Its Potency is 13.1 µM (active).

For `CCc1ccccc1NC(=O)/C(=C/c1ccccc1)c1ccccc1`, which Potency is on record?
Its Potency is 5.22 µM (active).

Which Potency does the source give for `O=C(NCCCN1CCOCC1)c1ccc([N+](=O)[O-])cc1[N+](=O)[O-]` here?
Its Potency is “inactive”.

Which Potency does the source give for `O=C(NCc1ccc2c(c1)OCO2)C(=O)NCC1OCCN1S(=O)(=O)c1ccc(F)cc1` (stereo not drawn) here?
Its Potency is “inactive”.

Which Potency does the source give for `COc1ccccc1N(C)S(=O)(=O)c1ccc(C(=O)NC2CCCCCC2)cc1` here?
The Potency was “inactive”.

Which Potency does the source give for `O=C(CN1CCN(S(=O)(=O)/C=C/c2ccccc2)CC1)Nc1ccc(N2CCOCC2)cc1` here?
Its Potency is “inactive”.

Which Potency does the source give for `CC(=O)NCCn1c(SCC(=O)Nc2ccc(C)cc2)nc2ccccc2c1=O` here?
The Potency was “inactive”.

With `Cc1ccc(NC(=O)COc2ccc(/C=N\NC(=O)c3cccnc3)cc2)cc1C` as the compound, how does the Potency read?
Its Potency is “inactive”.

With `Cc1cccc(C(=O)NCC(=O)OCC(=O)N(C)CC(=O)Nc2ccccc2Cl)c1` as the compound, how does the Potency read?
The Potency was “inactive”.

With `CC1(C)Cc2c(cnn2-c2cccc(F)c2)C(NC(=O)c2cc[n+]([O-])cc2)C1` (stereo not drawn) as the compound, how does the Potency read?
Its Potency is “inactive”.

For `CC(=O)c1c(C)[nH]c(C(=O)COC(=O)CCOc2ccc(C)cc2)c1C`, which Potency is on record?
Its Potency is “inactive”.

For `O=C(COC(=O)c1cnc(Cl)c(Cl)c1)NCc1ccco1`, which Potency is on record?
Its Potency is “inactive”.

Which Potency does the source give for `CCCCN(C(=O)c1nn(C)c(=O)c2ccccc12)c1c(N)n(CCC)c(=O)[nH]c1=O` here?
Its Potency is “inactive”.

For `O=Cc1c(Nc2ccccc2Cl)nc2ccccn2c1=O`, which Potency is on record?
The Potency was “inactive”.

With `Cc1ccc(NC(=S)Nc2ccc(F)cc2)cc1` as the compound, how does the Potency read?
The Potency was “inactive”.

With `Cc1cc(-c2nnc(SCC(=O)Nc3ccc(F)cc3)n2N)n[nH]1` as the compound, how does the Potency read?
The Potency was “inactive”.

Which Potency does the source give for `COc1ccc(Cl)cc1NS(=O)(=O)c1cccc(C(=O)NCC2CCCO2)c1` (stereo not drawn) here?
The Potency was “inactive”.

Which Potency does the source give for `Cn1c(=O)n(C)c2cc(C(=O)Nc3ccc(Br)cc3)ccc21` here?
Its Potency is “inactive”.

Which Potency does the source give for `COc1ccc(CNC(=O)CN2CCC(n3nnc4cc(F)ccc43)CC2)cc1` here?
Its Potency is “inactive”.

For `COCCCNC(=O)C1CC(=O)N(CCc2ccc(F)cc2)C1` (stereo not drawn), which Potency is on record?
Its Potency is “inactive”.

Which Potency does the source give for `CC(C)(C)NC(=O)C(c1ccc(Cl)cc1)N(CCO)C(=O)c1snc(C(N)=O)c1N` (stereo not drawn) here?
The Potency was 6.57 µM (active).

For `Cc1cc2oc(=O)cc(CN3CCN(S(=O)(=O)c4cccs4)CC3)c2cc1C(C)C`, which Potency is on record?
Its Potency is 10.4 µM (active).

With `COc1ccc(OC)c(NC(=O)C2CCCN2S(=O)(=O)c2cccc3nsnc23)c1` (stereo not drawn) as the compound, how does the Potency read?
Its Potency is “inactive”.

For `CCCCn1c(SCC(=O)N2CCC(C(=O)OCC)CC2)nc2cc(S(N)(=O)=O)ccc21`, which Potency is on record?
The Potency was 13.1 µM (active).

For `CCOC(=O)c1ccccc1NC(=O)COC(=O)C(Cc1c[nH]c2ccccc12)NC(C)=O` (stereo not drawn), which Potency is on record?
The Potency was “inactive”.

Which Potency does the source give for `CN(C)CCOc1ccc(Cl)cc1C(C)(C)C` here?
Its Potency is “inactive”.

For `COc1ccc(NS(=O)(=O)c2cc(NC(=O)C3CCCCC3)ccc2N2CCOCC2)cc1`, which Potency is on record?
The Potency was 10.4 µM (active).

For `CCOC(=O)c1cc(=O)c2ccc(OCc3ccccc3)cc2o1`, which Potency is on record?
Its Potency is “inactive”.

With `COc1ccc(OC)c(C(=O)c2ccc(Cl)cc2)c1` as the compound, how does the Potency read?
The Potency was “inactive”.

Which Potency does the source give for `Oc1ccc(N=Nc2nccs2)c(O)c1` here?
Its Potency is 9.28 µM (active).

With `COc1cc(CN2CCCN(C)CC2)c([N+](=O)[O-])cc1OC` as the compound, how does the Potency read?
The Potency was “inactive”.

For `Cc1ccc(S(=O)(=O)N2CCOCC2)cc1NC(=O)COC(=O)c1cnccn1`, which Potency is on record?
Its Potency is “inactive”.

For `COc1ccccc1CCCNC(=O)C1CCC(=O)N(CCN2CCOCC2)C1` (stereo not drawn), which Potency is on record?
The Potency was “inactive”.

With `C=CCOc1c(CNn2cn[nH]c2=S)cccc1OC` as the compound, how does the Potency read?
The Potency was “inactive”.

For `CCc1cccc(C)c1NC(=O)COC(=O)CNC(=O)c1cccs1`, which Potency is on record?
Its Potency is “inactive”.

For `N#CCSc1nc(-c2ccccc2)nc2ccc(F)cc12`, which Potency is on record?
Its Potency is “inactive”.

With `COc1ccc(-c2nnc(NC(=O)CS(=O)(=O)c3ccc(Cl)cc3)o2)c(OC)c1` as the compound, how does the Potency read?
Its Potency is “inactive”.

Which Potency does the source give for `Cn1c(N)cc(-c2ccc(F)cc2)c(C#N)c1=O` here?
Its Potency is “inactive”.

With `CCOc1ccc(/C=C/C(=O)N(CC)CC(=O)NCc2cccs2)cc1OC` as the compound, how does the Potency read?
The Potency was “inactive”.

Which Potency does the source give for `O=C(O)Cc1ccc(-c2ccccc2)cc1` here?
Its Potency is “inactive”.

Which Potency does the source give for `Brc1ccc(CN2CC[C@H]3C=CCc4cccc(c43)C2)cc1` here?
Its Potency is 3.29 µM (active).

Which Potency does the source give for `COc1ccccc1NC(=O)c1cc(Cl)nc2ccccc12` here?
Its Potency is “inactive”.

Which Potency does the source give for `Cc1cccc(NS(=O)(=O)c2cc(Cl)ccc2Cl)n1` here?
The Potency was “inactive”.

With `CCOc1ccc(S(=O)(=O)N2CCC(C(=O)NCC(=O)Nc3cccc(Cl)c3C)CC2)cc1` as the compound, how does the Potency read?
The Potency was “inactive”.

With `CC(=O)N1CCC(C(=O)OCc2ccc(Cl)cc2)(c2ccccc2)CC1` as the compound, how does the Potency read?
The Potency was “inactive”.

For `O=C(Nc1cccc2cccnc12)c1cccc(Cl)c1`, which Potency is on record?
Its Potency is “inactive”.

With `Cc1ccc(NC(=O)CSc2nc(=O)n(CCN(C)C)c3c2CCCC3)c(C)c1` as the compound, how does the Potency read?
The Potency was “inactive”.

For `CCCCCOc1ccc(/C=C/C(=O)NCCc2nc3ccccc3[nH]2)cc1OC`, which Potency is on record?
Its Potency is 10.4 µM (active).

With `COc1ccccc1NC(=O)CSc1nnc(CNC(=O)c2ccccc2F)o1` as the compound, how does the Potency read?
Its Potency is “inactive”.

Which Potency does the source give for `CCN(CC)c1ccc([N+](=O)[O-])c2cccnc12` here?
The Potency was “inactive”.

For `CC(=O)c1ccc(Oc2cc(C)nc(-n3nc(C)cc3C)n2)cc1`, which Potency is on record?
Its Potency is 11.7 µM (active).

Which Potency does the source give for `O=C(Cc1ccccc1Cl)N1CCN(c2ccccn2)CC1` here?
The Potency was “inactive”.
